Residue numbers refer to the chain shown, from its start.
Legend:
Experiment in all cases: PBM; 200 nM protein, PBS
Conditions in all cases: dsDNA, one strand shown
HESX1 [1] = target: HESX1 (Homo sapiens, UniProt Q9UBX0 95-180, R165K)
HESX1 [2] = target: HESX1 (Homo sapiens, UniProt Q9UBX0 95-180)
HESX1 [3] = target: HESX1 (Homo sapiens, UniProt Q9UBX0 95-180, P111T)
HOXB4 [4] = target: HOXB4 (Homo sapiens, UniProt P17483 148-234)
VENTX [5] = target: T1, VENTX (Homo sapiens, UniProt O95231 78-163, R121Q)
T1 sequence: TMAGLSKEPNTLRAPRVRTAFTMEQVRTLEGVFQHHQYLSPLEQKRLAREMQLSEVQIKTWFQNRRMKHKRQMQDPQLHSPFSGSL

HOXB9 [6] = target: HOXB9 (Homo sapiens, UniProt P17482 171-250, T197M)
Sequence of HOXB9 (Homo sapiens, UniProt P17482 171-250, T197M) (P17482 171-250 T197M): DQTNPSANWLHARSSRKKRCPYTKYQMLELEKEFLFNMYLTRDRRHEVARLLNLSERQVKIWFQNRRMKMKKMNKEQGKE

SIX6 [7] = target: T2, SIX6 (Homo sapiens, UniProt O95475 114-200, L167I)
T2 sequence: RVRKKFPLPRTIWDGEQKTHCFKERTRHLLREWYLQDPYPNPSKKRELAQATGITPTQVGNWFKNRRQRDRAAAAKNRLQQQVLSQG

VENTX [8] = target: T3, VENTX (Homo sapiens, UniProt O95231 78-163)
T3 sequence: T1 sequence with Q44R

SIX6 [9] = target: T4, SIX6 (Homo sapiens, UniProt O95475 114-200, L143V)
T4 sequence: T2 sequence with L30V, I54L

HOXA7 [10] = target: HOXA7 (Homo sapiens, UniProt P31268 116-202)
Sequence of HOXA7 (Homo sapiens, UniProt P31268 116-202) (P31268 116-202): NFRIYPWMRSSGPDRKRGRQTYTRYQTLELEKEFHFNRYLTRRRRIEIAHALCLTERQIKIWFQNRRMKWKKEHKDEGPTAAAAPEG

ALX4 [11] = target: ALX4 (Homo sapiens, UniProt Q9H161 200-286)
Sequence of ALX4 (Homo sapiens, UniProt Q9H161 200-286) (Q9H161 200-286): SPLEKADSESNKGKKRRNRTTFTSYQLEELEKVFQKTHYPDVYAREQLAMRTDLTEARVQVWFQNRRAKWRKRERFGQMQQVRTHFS

PAX4 [12] = target: T5, PAX4 (Homo sapiens, UniProt O43316 9-242, R200K)
T5 sequence: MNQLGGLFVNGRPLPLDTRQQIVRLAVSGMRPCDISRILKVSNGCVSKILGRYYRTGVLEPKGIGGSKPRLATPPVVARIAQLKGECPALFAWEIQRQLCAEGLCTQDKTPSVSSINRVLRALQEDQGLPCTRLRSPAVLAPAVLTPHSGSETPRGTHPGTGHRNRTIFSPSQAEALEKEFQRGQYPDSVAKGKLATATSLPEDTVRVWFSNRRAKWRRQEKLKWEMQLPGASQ

SIX6 [13] = target: T6, SIX6 (Homo sapiens, UniProt O95475 114-200, H141N)
T6 sequence: T2 sequence with H28N, I54L

SIX6 [14] = target: T7, SIX6 (Homo sapiens, UniProt O95475 114-200, T165P)
T7 sequence: T2 sequence with T52P, I54L

VENTX [15] = target: T8, VENTX (Homo sapiens, UniProt O95231 78-163, Y115F)
T8 sequence: T1 sequence with Y38F, Q44R

PAX4 [16] = target: T9, PAX4 (Homo sapiens, UniProt O43316 9-242)
T9 sequence: T5 sequence with K192R

SIX6 [17] = target: T10, SIX6 (Homo sapiens, UniProt O95475 114-200, L167M)
T10 sequence: T2 sequence with I54M

SIX6 [18] = target: T11, SIX6 (Homo sapiens, UniProt O95475 114-200, L143M)
T11 sequence: T2 sequence with L30M, I54L

SIX6 [19] = target: T12, SIX6 (Homo sapiens, UniProt O95475 114-200, L143I)
T12 sequence: T2 sequence with L30I, I54L

ALX4 [20] = target: ALX4 (Homo sapiens, UniProt Q9H161 200-286, Q225E)
Sequence of ALX4 (Homo sapiens, UniProt Q9H161 200-286, Q225E) (Q9H161 200-286 Q225E): as the sequence (Q9H161 200-286) above, with Q26E counted along it

SIX6 [21] = target: T13, SIX6 (Homo sapiens, UniProt O95475 114-200, T165G)
T13 sequence: T2 sequence with T52G, I54L

HOXB9 [22] = target: HOXB9 (Homo sapiens, UniProt P17482 171-250)
Sequence of HOXB9 (Homo sapiens, UniProt P17482 171-250) (P17482 171-250): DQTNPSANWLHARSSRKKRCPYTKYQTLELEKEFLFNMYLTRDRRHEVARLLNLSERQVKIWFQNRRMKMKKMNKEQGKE

SIX6 [23] = target: T14, SIX6 (Homo sapiens, UniProt O95475 114-200, T139Q)
T14 sequence: T2 sequence with T26Q, I54L

HOXB4 [24] = target: HOXB4 (Homo sapiens, UniProt P17483 148-234, V174I)
Sequence of HOXB4 (Homo sapiens, UniProt P17483 148-234, V174I) (P17483 148-234 V174I): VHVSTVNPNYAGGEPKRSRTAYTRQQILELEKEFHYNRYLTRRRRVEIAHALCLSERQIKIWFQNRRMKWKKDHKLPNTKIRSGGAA

SIX6 [25] = target: T15, SIX6 (Homo sapiens, UniProt O95475 114-200, T165A)
T15 sequence: T2 sequence with T52A, I54L

PAX4 [26] = target: T16, PAX4 (Homo sapiens, UniProt O43316 9-242, R200Q)
T16 sequence: T5 sequence with K192Q

PAX4 [27] = target: T17, PAX4 (Homo sapiens, UniProt O43316 9-242, F177V)
T17 sequence: T5 sequence with F169V, K192R

SIX6 [28] = target: T18, SIX6 (Homo sapiens, UniProt O95475 114-200, L167V)
T18 sequence: T2 sequence with I54V

PAX4 [29] = target: T19, PAX4 (Homo sapiens, UniProt O43316 9-242, F177Y)
T19 sequence: T5 sequence with F169Y, K192R

PROP1 [30] = target: PROP1 (Homo sapiens, UniProt O75360 56-141)
Sequence of PROP1 (Homo sapiens, UniProt O75360 56-141) (O75360 56-141): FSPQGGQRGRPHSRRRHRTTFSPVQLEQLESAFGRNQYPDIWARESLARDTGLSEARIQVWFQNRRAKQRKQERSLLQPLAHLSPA

SIX6 [31] = target: T20, SIX6 (Homo sapiens, UniProt O95475 114-200)
T20 sequence: T2 sequence with I54L

PROP1 [32] = target: PROP1 (Homo sapiens, UniProt O75360 56-141, R99H)
Sequence of PROP1 (Homo sapiens, UniProt O75360 56-141, R99H) (O75360 56-141 R99H): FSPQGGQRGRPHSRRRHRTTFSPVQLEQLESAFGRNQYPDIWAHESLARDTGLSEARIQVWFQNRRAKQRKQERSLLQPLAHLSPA

SIX6 [33] = target: T21, SIX6 (Homo sapiens, UniProt O95475 114-200, T165I)
T21 sequence: T2 sequence with T52I, I54L

HOXB9 [34] = target: HOXB9 (Homo sapiens, UniProt P17482 171-250, R186Q)
Sequence of HOXB9 (Homo sapiens, UniProt P17482 171-250, R186Q) (P17482 171-250 R186Q): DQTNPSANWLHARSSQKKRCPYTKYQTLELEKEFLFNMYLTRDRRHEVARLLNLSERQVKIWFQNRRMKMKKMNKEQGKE

PROP1 [35] = target: PROP1 (Homo sapiens, UniProt O75360 56-141, F88S)
Sequence of PROP1 (Homo sapiens, UniProt O75360 56-141, F88S) (O75360 56-141 F88S): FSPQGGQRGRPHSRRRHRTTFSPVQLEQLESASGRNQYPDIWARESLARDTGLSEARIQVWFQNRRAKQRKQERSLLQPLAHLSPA

PAX4 [36] = target: T22, PAX4 (Homo sapiens, UniProt O43316 9-242, R227W)
T22 sequence: T5 sequence with K192R, R219W

HOXA7 [37] = target: HOXA7 (Homo sapiens, UniProt P31268 116-202, W177C)
Sequence of HOXA7 (Homo sapiens, UniProt P31268 116-202, W177C) (P31268 116-202 W177C): as the sequence (P31268 116-202) above, with W62C counted along it

Sequence of HESX1 (Homo sapiens, UniProt Q9UBX0 95-180) (Q9UBX0 95-180): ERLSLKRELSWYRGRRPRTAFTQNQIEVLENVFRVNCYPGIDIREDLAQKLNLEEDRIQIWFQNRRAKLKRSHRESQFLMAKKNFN
Sequence of HESX1 (Homo sapiens, UniProt Q9UBX0 95-180, P111T) (Q9UBX0 95-180 P111T): as the sequence (Q9UBX0 95-180) above, with P17T counted along it
Sequence of HOXB4 (Homo sapiens, UniProt P17483 148-234) (P17483 148-234): as the sequence (P17483 148-234 V174I) above, with I27V counted along it
Sequence of HESX1 (Homo sapiens, UniProt Q9UBX0 95-180, R165K) (Q9UBX0 95-180 R165K): as the sequence (Q9UBX0 95-180) above, with R71K counted along it

ATTGAACC
binding signal (HESX1 [1]): 7.56 upbm affinity estimate (log intensity, higher = more binding, comparable within an allelic series) | binding signal (HESX1 [2]): 7.77 upbm affinity estimate (log intensity, higher = more binding, comparable within an allelic series) | binding signal (HESX1 [3]): 7.33 upbm affinity estimate (log intensity, higher = more binding, comparable within an allelic series)

CGTCCCGC
binding signal (HOXB4 [4]): 7.48 upbm affinity estimate (log intensity, higher = more binding, comparable within an allelic series) | binding signal (VENTX [5]): 7.82 upbm affinity estimate (log intensity, higher = more binding, comparable within an allelic series) | binding signal (HOXB9 [6]): 8.41 upbm affinity estimate (log intensity, higher = more binding, comparable within an allelic series) | binding signal (SIX6 [7]): 8.81 upbm affinity estimate (log intensity, higher = more binding, comparable within an allelic series) | binding signal (VENTX [8]): 7.89 upbm affinity estimate (log intensity, higher = more binding, comparable within an allelic series) | binding signal (SIX6 [9]): 8.68 upbm affinity estimate (log intensity, higher = more binding, comparable within an allelic series) | binding signal (HOXA7 [10]): 8.5 upbm affinity estimate (log intensity, higher = more binding, comparable within an allelic series) | binding signal (ALX4 [11]): 8 upbm affinity estimate (log intensity, higher = more binding, comparable within an allelic series) | binding signal (PAX4 [12]): 9.13 upbm affinity estimate (log intensity, higher = more binding, comparable within an allelic series) | binding signal (SIX6 [13]): 8.86 upbm affinity estimate (log intensity, higher = more binding, comparable within an allelic series) | binding signal (SIX6 [14]): 8.88 upbm affinity estimate (log intensity, higher = more binding, comparable within an allelic series) | binding signal (VENTX [15]): 7.87 upbm affinity estimate (log intensity, higher = more binding, comparable within an allelic series) | binding signal (PAX4 [16]): 9.17 upbm affinity estimate (log intensity, higher = more binding, comparable within an allelic series) | binding signal (SIX6 [17]): 8.79 upbm affinity estimate (log intensity, higher = more binding, comparable within an allelic series) | binding signal (SIX6 [18]): 8.75 upbm affinity estimate (log intensity, higher = more binding, comparable within an allelic series) | binding signal (SIX6 [19]): 8.79 upbm affinity estimate (log intensity, higher = more binding, comparable within an allelic series) | binding signal (ALX4 [20]): 8.06 upbm affinity estimate (log intensity, higher = more binding, comparable within an allelic series) | binding signal (SIX6 [21]): 8.8 upbm affinity estimate (log intensity, higher = more binding, comparable within an allelic series) | binding signal (HOXB9 [22]): 8.35 upbm affinity estimate (log intensity, higher = more binding, comparable within an allelic series) | binding signal (SIX6 [23]): 8.84 upbm affinity estimate (log intensity, higher = more binding, comparable within an allelic series) | binding signal (HOXB4 [24]): 7.45 upbm affinity estimate (log intensity, higher = more binding, comparable within an allelic series) | binding signal (SIX6 [25]): 8.8 upbm affinity estimate (log intensity, higher = more binding, comparable within an allelic series) | binding signal (PAX4 [26]): 9.15 upbm affinity estimate (log intensity, higher = more binding, comparable within an allelic series) | binding signal (PAX4 [27]): 9.15 upbm affinity estimate (log intensity, higher = more binding, comparable within an allelic series) | binding signal (SIX6 [28]): 8.87 upbm affinity estimate (log intensity, higher = more binding, comparable within an allelic series) | binding signal (PAX4 [29]): 9.19 upbm affinity estimate (log intensity, higher = more binding, comparable within an allelic series) | binding signal (PROP1 [30]): 6.64 upbm affinity estimate (log intensity, higher = more binding, comparable within an allelic series) | binding signal (SIX6 [31]): 8.76 upbm affinity estimate (log intensity, higher = more binding, comparable within an allelic series) | binding signal (PROP1 [32]): 6.65 upbm affinity estimate (log intensity, higher = more binding, comparable within an allelic series) | binding signal (SIX6 [33]): 8.78 upbm affinity estimate (log intensity, higher = more binding, comparable within an allelic series) | binding signal (HOXB9 [34]): 8.38 upbm affinity estimate (log intensity, higher = more binding, comparable within an allelic series) | binding signal (PROP1 [35]): 6.67 upbm affinity estimate (log intensity, higher = more binding, comparable within an allelic series) | binding signal (PAX4 [36]): 9.22 upbm affinity estimate (log intensity, higher = more binding, comparable within an allelic series) | binding signal (HOXA7 [37]): 8.32 upbm affinity estimate (log intensity, higher = more binding, comparable within an allelic series)
